SW480 rerep = induces DNA re-replication in SW480 colon adenocarcinoma cells; Potency, µM (top dose mostly 46.1 µM), for inactives: top-dose re-replication activation, hits mostly activators; SW480 DNA re-replication, Hoechst DNA content imaging, 48 h; actives 1.8% (n = 340,000); also: % of control where 0% means no effect; nearly all actives have a fitted effect of over 55% in size
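Treated cells incubate 48 hr (37 C, 5% CO2), are stained 40 min with Hoechst, and nuclear fluorescence is enumerated; a rise in nuclei with high DNA signal marks re-replication.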
KB-3-1 cytotox = kills parental KB-3-1 adenocarcinoma cells | Potency, µM (doses to about 46.1 µM), most hits filed as cytotoxic | KB-3-1 viability, CellTiter-Glo ATP luminescence, 72 h | actives 1.4% (n = 400,000) | AID 1347075; also: % is scaled to controls: 0 for no effect and ±100 for the full control effect; nearly all actives have a fitted effect of over 60% in size
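Cells are dispensed, compounds pinned in, plates held at 37 °C for 72 h, then CellTiter-Glo is added and luminescence read after 10 minutes. Cell line: parental KB-3-1 in phenol-red-free DMEM, 10% FBS.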
KB-V1 cytotox = KB-V1 MDR subline cytotoxicity. KB-V1 MDR cells viability, CellTiter-Glo, 72 h. Potency, µM (doses to about 46.1 µM), most hits filed as cytotoxic. actives 3.4% (n = 400,000). AID 1347076; also: % is scaled to controls: 0 for no effect and ±100 for the full control effect; nearly all actives have a fitted effect of over 60% in size
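In this primary screen, KB-V1 cells overexpressing P-gp are incubated with library compounds (lowest to highest concentration) for 72 h at 37 degrees C before a luminescent ATP viability read.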
MCF10A rerep = induces DNA re-replication in MCF 10a normal breast cells; MCF 10A DNA re-replication, Hoechst nuclear intensity, 48 h; Potency, µM (doses to about 46.1 µM), without a hit: at the top dose activity, positive = re-replication, hits mostly activators; actives 2.9% (n = 350,000); AID 624296; also: % of control where 0% means no effect; nearly all actives have a fitted effect of over 50% in size
HT1080 IDH1KD tx = kills HT-1080 cells with IDH1 knockdown | HT-1080 IDH1 knockdown viability, ATP luminescence, 48 h | Potency, µM (titrated, usually from 46.1 µM), for the others: at the highest dose activity, negative = toxicity, hits mostly cytotoxic | actives 2% (n = 360,000) | AID 686971;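 also: 0% = DMSO wells and -100% = cell-free medium wells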
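CellTiter-Glo luminescence after 48 h compound exposure at 37 degrees C of IDH1-knockdown HT-1080 cells in 5% FBS RPMI. %Activity scaled between DMSO wells and cell-free media wells, with curves fitted and assigned curve classes.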
HT1080NT lethal = kills 2HG-producing HT-1080-NT fibrosarcoma cells; HT-1080-NT fibrosarcoma viability, CellTiter-Glo ATP luminescence, 48 h; Potency, µM (titrated, usually from 46.1 µM), without a hit: top-dose activity, negative = less viability, usual class: cytotoxic; actives 1.6% (n = 360,000); AID 686970;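 also: NT is the 2HG producing partner of a matched IDH1 knockdown line; 0% = DMSO-treated cells and -100% = media-only wells without cells; nearly all actives have a fitted effect of over 55% in size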
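Read-out is CellTiter-Glo luminescence after 10 minutes at room temperature, following 48 hours' compound treatment of HT-1080-NT cells (750 cells/well, RPMI, 5% FBS, 37 degrees C).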
* hit, by the source's call; i = inactive; ? = inconclusive; nt = no result given; ! = a repeat was not active; [ ] = remark or other dose. A selection: hits, their analogues and other compounds. The true share with any hit is near 8%. Calls follow the shape of the dose curve; as a rule, active = well fitted curve in the direction sought with a large enough effect; inconclusive = small, poorly fitted or top-dose-only effect, or another doubt; inactive = no such curve, though single readings can be large; an effect the other way counts as inactive or inconclusive. Potency is read from the fitted curve at half-maximal effect.

SMILES | SW480 rerep | KB-3-1 cytotox | KB-V1 cytotox | MCF10A rerep | HT1080 IDH1KD tx | HT1080NT lethal
COc1ccc(-c2nc3ccc(NC(C)=O)cc3c(=O)n2Cc2ccccc2)cc1COc1ccc(NC(C)=O)cc1 | nt | nt | nt | nt | 0% | 4%
CC(OC(=O)CCOc1ccccc1)C(=O)Nc1ccc(Cl)cn1 (configuration not stated) | ? | i | i | 16µM* | 13% | 0%
O=C(CSc1cccc2cccnc12)OCC(=O)c1ccc(Br)cc1 | -2% | i | ? | ? | -6% | -13%
Cn1c(SCCCC(=O)c2ccc(F)cc2)nnc1-c1ccncc1 | -5% | i | i | ? | 5% | 3%
Cc1ccc(Cl)cc1N1CCN(C(=O)c2cc3c(=O)[nH]c4ccccc4c3n2C)CC1 | -1% | ? | 7.3µM* | 18µM*! | -4% | ?
CCn1cc(/C=N/NC(=O)c2cc3c(ccc4ccccc43)o2)c2ccccc21 | ? | ? | 18µM* | ? | -26% | -24%
COc1cccc(-c2oc3c(c2-c2ccc(Br)nc2)C(O)CCC3)c1 (configuration not stated) | nt | i | i | nt | -8% | -15%
CC(=O)Nc1cc(C(=O)OC(C(=O)c2ccccc2)c2ccccc2)ccc1C (configuration not stated) | -12% | i | 16µM* | 32% | -2% | -2%
CCC(=O)NC(c1ccc(Cl)cc1Cl)c1ccc2cccnc2c1O (configuration not stated) | 0.52µM* | ? | i | ? | ? | 15µM*
Cc1cccc(S(=O)(=O)Nc2ccc(-c3cn4ccccc4n3)cc2)c1 | -1% | i | 23µM* | 13% | 3% | 5%
CN(C)c1ccc(NC(=O)Cn2nnc3sc4c(c3c2=O)CCC(C(C)(C)C)C4)cc1 (configuration not stated) | nt | i | i | nt | nt | nt
Cc1cc(C)c2c(=O)cc(C(=O)Nc3sc4c(c3C(=O)NCc3cccnc3)CCCC4)oc2c1 | nt | i | i | nt | nt | nt
COc1ccc(OC)c2[nH]c(=O)c(CCNC(=O)C(C)C)cc12 | 3% | i | i | -5% | 16% | 12%
CCN1CCN(C(=O)NC2CCCCC2)CC1 | ? | i | i | ? | 7% | 9%
COc1ccc(-c2nc3c4ccccc4ccn3c2CN2CCOCC2)cc1OC | -16% | i | 16µM* | ? | 6% | -14%
COc1ccc(-c2noc(-c3ccc(NCc4cccnc4)c([N+](=O)[O-])c3)n2)cc1OC | nt | i | i | nt | nt | nt
COc1ccc(-n2nnnc2SCC(=O)Nc2cc(OC)c([N+](=O)[O-])cc2C)cc1 | 2% | i | i | 4.6µM* | -23% | -14%
CC(=O)Nc1ccc(Nc2nc(Nc3ccc(Cl)cc3)nc(N3CCOCC3)n2)cc1 | nt | i | i | nt | nt | nt
CCOC(=O)c1c(C)[nH]c(C)c1C(=O)CSc1nc2ccccc2[nH]1 | 1% | i | 23µM* | 11% | -14% | -1%
Cc1cc(Cl)n2ncc(-c3ccccc3)c2n1 | -9%[9.22 µM] | i | i | ? | ? | 18µM*
Cc1ccc(/C=C/C(=O)Nc2ccc(Cl)cc2Cl)cc1 | nt | i | i | nt | nt | nt
CN(C)c1cccc(-c2nc(N3CCC(C(N)=O)CC3)ncc2F)c1 | nt | i | i | nt | nt | nt
O=C(c1ccccn1)N(Cc1ccco1)C1(C(=O)NC2CCCCC2)CCCCC1 | 5% | i | 9.2µM* | 7% | 1% | 1%
CCOc1cc(C2Nc3cccc4cccc(c34)N2)ccc1O | ? | ? | 15µM* | 8% | 2% | -19%
O=C(CN(c1cccc(C(F)(F)F)c1)S(=O)(=O)c1ccc(Cl)c([N+](=O)[O-])c1)NCc1ccccc1Cl | ? | i | i | 4.6µM* | 3% | -20%
SMILES | SW480 rerep | KB-3-1 cytotox | KB-V1 cytotox | MCF10A rerep | HT1080 IDH1KD tx | HT1080NT lethal
CCOC(=O)c1cnc2cc(C(F)(F)F)ccc2c1N1CCN(c2cccc(Cl)c2)CC1 | nt | i | i | nt | nt | nt
Cc1cccc(N2C(=O)N3[C@@H]4c5ccccc5OC[C@@H]4[C@@H](c4ccccc4)[C@@]3(C)C2=O)c1 | 2% | i | i | 8% | 4% | 4%
Cc1ccc(C(=O)Nc2cc3ccccc3oc2=O)cc1 | 2.9µM* | 3.3µM* | 4.1µM* | 18µM* | -16% | -27%
Cc1ccc(C(=O)n2nc(C)c(S(=O)(=O)N3CCOCC3)c2C)cc1C | nt | i | i | nt | nt | nt
Cc1cccc(-n2nnnc2SCC(=O)c2cc(C)n(Cc3ccco3)c2C)c1 | -3% | i | 18µM* | 10% | ? | -20%
CC(=O)Nc1ccc(NC(=O)c2nc(S(=O)(=O)Cc3cccc(C)c3)ncc2Cl)cc1 | ? | 5.2µM* | ? | 18% | 5.8µM* | 9.2µM*
O=C(CC(=O)c1ccccn1)c1ccccc1 | ? | ? | 13µM* | -5% | ? | -10%
CC(CC(=O)Nc1ccc(C(N)=O)cc1)c1ccccc1 (configuration not stated) | 1% | i | i | -2% | -3% | 0%
COCCC(=O)N1CCC(n2nccc2NC(=O)c2ccccc2C)CC1 | ? | i | i | -1% | 1% | ?
CCS(=O)(=O)N1CC(=O)N(c2ccc(C)c(C)c2)C(C)(C(=O)NC2CCCCC2)C1 (configuration not stated) | nt | i | i | nt | nt | nt
CC(C)Sc1nsc2nc(=O)c(/C=C3\C=Nc4ccccc43)c(N)n12 | ? | i | i | 18µM* | -24% | -23%
COc1cc(-c2noc(C)c2C#Cc2ccsc2)cc(OC)c1OC | ? | ? | 3.3µM*! | ? | 0.52µM* | ?
Cc1cc(C(=O)CSc2ccc3c(c2)OCCO3)c(C)n1C1CC1 | -2% | i | i | 6% | 4% | -2%
CCCc1cc(=O)[nH]c(SCC(=O)c2c(N)n(C3CC3)c(=O)[nH]c2=O)n1 | 0% | 16µM* | i | ? | ? | ?
Cc1cnn(CCC(=O)NNC(=S)NCC(C)C)c1 | -3% | i | i | -3% | 23% | 13%
Cc1cc(N2CCCC2)ccc1/C=C1/C(=O)N(C)C(=S)N1C | 15µM* | ? | ? | 3% | -18% | ?
CCN(N=O)c1ccc(C=C2C=Cc3ccccc32)cc1 | -4% | i | 21µM* | ? | 11% | 7%
CC1CCC2(C1)N=C(Nc1nc3ccccc3o1)NC1=C2C(=O)CCC1 (configuration not stated) | nt | i | i | nt | nt | nt
CCOC(=O)Cc1nn(Cc2nc(-c3ccc(C)cc3)cs2)c(=O)c2ccccc12 | -3% | i | ? | -1% | -8% | 16µM*

Source: PubChem BioAssay (National Center for Advancing Translational Sciences (NCATS))
